Results filed as inconclusive are left out. Calls of active or inactive are those of the source. Calls follow the shape of the dose curve; as a rule, active = well fitted inhibition curve with a large enough effect; inconclusive = small, poorly fitted or top-dose-only effect; inactive = flat fitted curve, though single readings scatter.
Tests used:
Assay in all cases: qHTS profiling for inhibitors of Plasmodium falciparum proliferation (AID 504749); also: nearly all actives have a fitted effect of over 60% in size
Settings in all cases: P. falciparum in erythrocytes, SYBR Green DNA, 72 h; series mostly up to 28.7 µM
[1] = test system: CP252
How it was run: (§1)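 SYBR Green fluorescence of parasite DNA, read after lysis and overnight dark incubation, measured growth over 72 h in erythrocyte culture at 0.3% parasitemia and 2.5% hematocrit. Data normalised to DMSO and 0.29 uM artemisinin, with plate-drift correction.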

[2] = test system: CP256
How it was run: as §1

[3] = test system: CP260
How it was run: as §1

[4] = test system: CP262
How it was run: as §1

[5] = test system: CP265
How it was run: as §1

[6] = test system: CP266
How it was run: as §1

[7] = test system: CP268
How it was run: as §1

[8] = test system: CP269
How it was run: as §1

[9] = test system: CP286
How it was run: as §1

[10] = test system: CP291
How it was run: as §1

[11] = test system: CP297
How it was run: as §1

[12] = test system: CP305
How it was run: as §1

[13] = test system: CP315
How it was run: as §1

[14] = test system: CP325
How it was run: as §1

[15] = test system: CP329
How it was run: as §1

[16] = test system: CP335
How it was run: as §1

[17] = test system: DFO2036
How it was run: as §1

[18] = test system: DIV14
How it was run: as §1

[19] = test system: DIV17
How it was run: as §1

[20] = test system: DIV30
How it was run: as §1

[21] = test system: Dd2
How it was run: as §1

[22] = test system: ECU
How it was run: as §1

[23] = test system: FAB9
How it was run: as §1

[24] = test system: GB4
How it was run: as §1

[25] = test system: HB3
How it was run: as §1

[26] = test system: ICS
How it was run: as §1

[27] = test system: JCK
How it was run: as §1

[28] = test system: N140
How it was run: as §1

[29] = test system: P93_24
How it was run: as §1

[30] = test system: P94_40
How it was run: as §1

[31] = test system: PAD
How it was run: as §1

[32] = test system: PC15
How it was run: as §1

[33] = test system: PC26
How it was run: as §1

[34] = test system: PC49
How it was run: as §1

[35] = test system: SC27B
How it was run: as §1

[36] = test system: TAB109
How it was run: as §1

[37] = test system: TAB113
How it was run: as §1

[38] = test system: TAB165
How it was run: as §1

[39] = test system: W2
How it was run: as §1

Measured: Potency

C[N+]1([O-])[C@H]2CC[C@H]1CC(OC(=O)[C@@H](CO)c1ccccc1)C2 (some centres undefined)
inactive: [1] | [2] | [3] | [4] | [5] | [6] | [7] | [8] | [9] | [10] | [11] | [12] | [13] | [14] | [15] | [16] | [17] | [18] | [19] | [20] | [21] | [22] | [23] | [24] | [25] | [26] | [27] | [28] | [29] | [30] | [31] | [32] | [33] | [34] | [35] | [36] | [37] | [38] | [39]
